Screening results as filed in PubChem.
EBV LMP1 NFkB: reduces LMP1-driven NF-kappaB luciferase signal; LMP1-induced NF-kappaB luciferase reporter cells, luminescence; AID 504558; inhibition, % at 12.5 µM; actives 0.69% (n = 350,000); in the data active means inhibition above about 41%; inconclusive means no clear call, values can overlap the other calls;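 further: 0% = neutral control wells and 100% = reference inhibitor control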
TROY signal inh: TROY signaling inhibition; AID 1347056; inhibition, % at 10 µM; actives 0.98% (n = 360,000); Q293 LMP1-TROYcd NF-kB luciferase reporter, 4 h;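 active means compounds whose plate-normalised and pattern-corrected inhibition of the luciferase reporter signal at the single screening dose is 50% or more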
MITF TRPM1 inh: inhibitors of MITF-driven TRPM1 promoter in melanoma cells | SK-MEL-5 TRPM1 promoter luciferase, 24 h | inhibition, % at 12.5 µM | actives 0.83% (n = 330,000);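 active means mean inhibition across replicates of 60% or more, whatever share of single replicates reaches that level; inconclusive means some that reach 60%, reason not given; inactive means mean inhibition across replicates below 60%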
Peg3 prom inh: inhibitors of Peg3 promoter | inhibition, % at 20 µM | actives 1.7% (n = 360,000) | HeLa PEG-Prom luciferase reporter, luminescence, overnight;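 active means inhibition of at least 50% at 20 µM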
TWEAK Fn14 block: TWEAK-Fn14 signaling inhibition; TWEAK-stimulated Fn14 reporter cells, luciferase luminescence, 8 h; inhibition, % at 10 µM; actives 2% (n = 360,000); AID 1159606; in the data active means inhibition above about 50%
HIF-2a block: HIF-2a inhibition; inhibition, % at 18.8 µM; actives 0.72% (n = 360,000); AID 624352; 786-0 RCC cells HIF-2a reporter, luciferase luminescence, overnight;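 active means inhibition of the luminescence signal of 40% or more relative to plate controls, in a single-dose primary screen at 18.75 µM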
* marks the source's active call; other numbers are inactive results; u = inconclusive; x = no result shown. In the library only some 4% were active in any assay of this set; here they are far more common.

SMILES	EBV LMP1 NFkB	TROY signal inh	MITF TRPM1 inh	Peg3 prom inh	TWEAK Fn14 block	HIF-2a block
O=C(Nc1c(-c2ccccc2)nc2ccccn12)c1cccc(F)c1	14	-5	-5	-9	0	3
COC(=O)c1ccc(COc2ccc(/C=N/Nc3cccc(C(=O)O)c3)cc2)cc1	-7	-17	-19	-159	22	-86
CCN(C)C1CN(Cc2cn(Cc3ccc(C)cc3)nn2)S(=O)(=O)C1 (stereo not given)	x	-5	x	x	10	8
CCCCCCSC1=C(C#N)C(c2ccc(C)o2)CC(=O)N1 (stereo not given)	6	6	6	23	-7	11
COc1ccc(C2C(=O)c3ccccc3C2=O)cc1	-4	-5	-49	-165	2	-188
O=C(NCc1ccccc1)c1cccc(COc2ccc3c(c2)CCC3)c1	58*	-54	21	-119	3	15
Oc1cccc(C(O)CNCc2ccc(OCc3ccc(Cl)cc3Cl)cc2)c1 (stereo not given)	-1	12	-13	93*	-16	0
CCOC(=O)CSc1nc2sc3c(c2c(=O)n1-c1ccccc1)CCN(C(C)C)C3	2	11	0	7	84*	-2
Cc1ccc(/C=C/C(=O)c2c(C)cc(C)[nH]c2=O)cc1	32	37	44	48	86*	27
O=C(O)c1ccc(/C=C2\COc3ccccc3C2=O)cc1	3	-6	13	26	78*	7
COc1cccc(-c2cc(C(=O)Nc3cccnc3)no2)c1	5	-16	-31	-156	69*	-173
CN(C)CCCNC(=O)C[C@H]1C[C@H](C(=O)N2CCOCC2)[C@@]2(CCC3CCCC3)c3[nH]c4cc(-c5ccco5)ccc4c3CCN2C1=O	-8	22	-3	95*	-41	-9
O=C(Cc1ccc([N+](=O)[O-])cc1)Nc1cccc(C(=O)N2CCCCC2)c1	6	-7	22	-1	-8	10
CN(C)CCCNS(=O)(=O)c1ccc(NC2CCCCCC2)c([N+](=O)[O-])c1	17	31	-6	3	23	0
O=C1CC(c2ccc(O)cc2)Oc2cc(O)cc(O)c21 (stereo not given)	3	-30	-33	-56	-6	-20
CC(=O)Nc1sc(N/N=C\c2ccccc2)nc1-c1cccs1	-12	-27	10	-199	-13	-46
O=C(/C=C\c1ccc(-c2ccccc2)o1)c1ccccc1	-14	-51	-33	80*	35	-166
Cc1nc(C)c(-c2csc(Nc3ccccn3)n2)s1	-1	-4	-5	-161	55*	-224
COc1ccc([N+](=O)[O-])c(C=CC(=O)c2ccccn2)c1	-7	-2	x	101*	19	23
CCN1C[C@@H]2[C@@H]3C(=O)N(Cc4ccccc4)C(=O)[C@@H]3[C@](C)(C1=O)N2C(=O)c1ccc(F)cc1	6	3	-5	6	-7	7
Cc1cc(OCC(=O)Nc2cnn(CCCC(=O)O)c2)ccc1Cl	59*	16	-3	8	-4	3
Cc1c(C(=O)N2CCCC2)oc2c1-c1[nH]ncc1CC2	0	5	-6	-3	6	-15
O=C(CNC(=O)c1ccc(F)cc1)Nc1ccccc1C(F)(F)F	-11	-1	-22	9	-17	1
C/C=C(/C)C(=O)OC1CC(C)(C)C[C@H]2C3=CC[C@@H]4[C@@]5(C)CCC(O[C@@H]6O[C@@H](C(=O)O)[C@@H](O)C(O[C@@H]7OC[C@H](O)[C@@H](O)[C@@H]7O[C@@H]7OC(CO)C(O)[C@@H](O)[C@@H]7O)C6O[C@@H]6OC(CO)C(O)C(O)C6O)[C@@](C)(CO)[C@@H]5CC[C@]4(C)[C@]3(C)CC(O)[C@@]12CO (stereo not given in full)	4	0	53	-5	-12	24
CCCS(=O)(=O)c1ncc(Cl)c(C(=O)Nc2ccc(S(=O)(=O)Nc3ncccn3)cc2)n1	1	-18	5	14	-1	-5
SMILES	EBV LMP1 NFkB	TROY signal inh	MITF TRPM1 inh	Peg3 prom inh	TWEAK Fn14 block	HIF-2a block
CCOC(=O)/C(=C\c1cccc(O)c1)c1nc2sc(C)c(C)c2c(=O)[nH]1	3	37	25	115*	101*	95*
CCCCN1C(=O)C(=O)NC[C@@H]1CC1CCCCC1	x	2	x	x	9	1
Cc1ccc(-n2[nH]c3c4c(ccc3c2=O)C(=O)c2ccccc2C4=O)cc1	-4	-17	2	-18	9	-4
O=C(Nc1ccc2c(c1)OCCO2)C1CCCN(S(=O)(=O)Cc2ccccc2)C1 (stereo not given)	3	24	-6	-69	54*	-43
CCOc1ccc(N(CC(=O)OC)S(=O)(=O)c2ccc3c(c2)n(C)c(=O)c(=O)n3C)cc1	4	-16	x	6	80*	9
Cc1cccc(CN2[C@H](CO)C=CS2(=O)=O)c1	x	12	x	-5	-14	6
COC(=O)c1cc(OC)c(OC)cc1NC(=S)NC(=O)c1ccco1	6	7	-20	16	74*	-8
O=C(c1ccco1)N1CCC(c2nc3ccccc3[nH]2)CC1	3	-11	0	18	6	5
CC/C(=C(\c1ccccc1)c1ccc(OCCN(C)C)cc1)c1ccccc1	-2	-9	27	71*	-17	-6
CCc1nnc(NS(=O)(=O)c2ccc(N/C=C\C(=O)c3ccc(F)cc3)cc2)s1	-3	73*	-11	-7	40	10
Cc1cc(Br)ccc1SCC(=O)OCC(O)=C(C#N)c1nc2ccccc2[nH]1	-7	2	17	66*	-19	-3
COc1ccccc1-c1nc2c(c(SCC(=O)N3CCCCC3)n1)Cc1c(CO)cnc(C)c1O2	-5	4	12	30	8	8
CCOc1ccc(S(=O)(=O)N(CC(=O)N2CCC(C(N)=O)CC2)c2ccc(F)cc2)cc1	-1	-9	7	3	2	12
CCCCN(CC)C(=O)c1cc2cc3ccc(OC)cc3nc2o1	-18	-22	-69	-230	-36	-225
C/C(=N\NC(=O)c1ccc2c(c1)OCCO2)c1ccccc1	12	-37	-1	-22	70*	-73
COc1ccccc1NC(=O)c1ccc(C(=O)Nc2ccccc2OC)nc1	3	14	-2	16	-39	13
Cc1nn(C)c(C)c1NC(=O)CSc1nc(-c2ccccc2Cl)nc2c1cnn2-c1ccccc1	-22	-10	-15	65*	10	18
COc1ccc2nc(NC(=O)C3CCN(S(=O)(=O)c4cccc5nsnc45)CC3)sc2c1	28	61*	74*	81*	97*	18
C=CCN(c1ccccc1)S(=O)(=O)c1cccc(C(=O)Nc2nnc(SCC)s2)c1	-2	53*	-5	16	13	11
O=C(Nc1nc2ccc(Br)cc2s1)c1ccco1	-12	-28	-40	-211	46	-180
C(=N\n1cnnc1)/c1cn(Cc2ccccc2)c2ccccc12	5	-3	23	48	12	24
COc1ccc(Cc2c(-c3ccccc3)nc3ccc(Br)cn23)c(C)c1	x	-40	x	-120	-11	-236
